In PubChem BioAssay AID1347417 (National Center for Advancing Translational Sciences (NCATS), 2020):
The whole screen tested about 120,000 compounds, of which about 5,300 (4.4%) were called active. Inconclusive results (about 22%) are left out. This is one part of a sample in which actives are shown more often than they occur. Unmarked numbers belong to inactive results. Calls come from the whole dose curve; as a rule, active = well fitted inhibition curve with a large enough effect; inconclusive = small, poorly fitted or top-dose-only effect; inactive = no such curve, though single readings can be large or run the other way.

Experiment: qHTS Primary assay for Inhibitors of Plasmodium falciparum Dd2 growth in vitro; note: nearly all actives have a fitted effect of over 65% in size;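 for activity, negative = inhibition: plate controls were DMSO vehicle for no effect and reference drug for full effect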
Conditions: P. falciparum Dd2 growth, SYBR Green, 72 h; series mostly up to 28.9 µM; activity, negative = inhibition: at the top concentration
Summary of the method: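 Readout: SYBR Green fluorescence, 485 nm excitation, 535 nm emission, after ~16 h lysis at 37C. Before that, Dd2-infected red cells (2.5% hematocrit) grew 72 h with compound, 29 uM top final concentration.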
Potency is the fitted concentration of half-maximal effect.

Compound	activity, negative = inhibition	outcome	Potency
N#Cc1cccc(CN2C[C@H](O)C[C@H]2c2nc(-c3ccccn3)no2)c1	9.29% [at 44.1 µM]		
Cc1c(Cl)cccc1NC(=O)CCS(=O)(=O)c1ccc2c(c1)oc(=O)n2C			3.16 µM (active)
Cc1cc2nc3n(c(=O)c2n1CC(=O)NCc1ccccc1Cl)CCCC3	12.7%		
CCN1CC2(CCN(C(=O)c3cc4c(nc3OC)CCC4)CC2)OC1=O	6%		
CNC(=O)N1CCCN(S(C)(=O)=O)C(c2ccccc2)CC(=O)NCC1 (stereo unspecified)	3.9%		
COc1cc(CNCc2ccc(C)c(F)c2F)ccc1OCC(O)CN1CCC(O)CC1 (stereo unspecified)	-45.4%		
CC[C@@H](NC(=O)CC1CCN(Cc2ccccc2)CC1)C1CC(O)C1 (stereo partly specified)	1.5%		
O=C(NC1CCNC1)C1CCN(c2nc(-c3ccccc3)nc3c2CCC3)CC1 (stereo unspecified)			7.08 µM (active)
Cn1c(C(=O)Nc2cccc(C(F)(F)F)c2)cc2c(=O)n3ccccc3nc21		inactive	
Cc1ccccc1C(=O)NCc1nnc2ccc(-c3ccccc3)nn12	-7.27%		
Fc1ccc(-c2nc(Nc3cccc(Cl)c3)nc3c2COc2ccccc2-3)cc1			11.2 µM (active)
CNC(=O)[C@H]1C[C@H](Oc2ccccc2)CN1C(=O)c1ccccc1	-11%		
O=C(C1CCCC1)N1CC2(CCCN(C3CCCCC3)C2)Cc2ccccc21 (stereo unspecified)			7.94 µM (active)
O=C1CC(c2ccccc2)N(C(=O)C2CC2)CCCN(C(=O)Cc2cccc(F)c2)CCN1 (stereo unspecified)	-7.87%		
CCn1c(CN2CCC(C)CC2)nc2cc(NC(=O)c3ccccc3[N+](=O)[O-])ccc21			11.2 µM (active)
FC(F)(F)CN1C2CCC1CN(c1cncc(Cl)n1)C2	4.15%		
CC(=O)c1c(C)nn(CC(=O)N2C[C@H](O)[C@@H](N3CCC(O)CC3)C2)c1C	11%		
COc1ccccc1-c1cc(C(F)(F)F)nc(S(=O)(=O)CCCC(=O)Nc2cc(C)ccc2O)n1		inactive	
CC(C)c1nnsc1CN1CCn2nc(CCC(=O)N3CCCC3)cc2C1	-17%		
COc1ccc(CN2C(=O)CO[C@H]3CN(C(=O)C4CC4)C[C@H]32)cc1	18.4% [at 44.1 µM]		
CCC(CC)c1cc([C@H]2CN3CC[C@H]2C[C@@H]3CNS(=O)(=O)Cc2ccccc2)nc(-c2ccncc2)n1	-9.02%		

Compound	activity, negative = inhibition	outcome	Potency
CC(=O)N1CC2(CCN(Cc3cccnc3)C2)Cc2ccccc21 (stereo unspecified)	-11.2%		
CS(=O)(=O)N1CCCN(C(=O)Cc2cccc(F)c2)CCNC(=O)CC1c1ccccc1 (stereo unspecified)	-1.53%		
Cc1ccc2cc(CCC(=O)O)c(=O)[nH]c2c1	9.25%		
O=C(Cn1nc2c(cc1=O)CCCCC2)Nc1nc(-c2ccncc2)cs1	-14.3%		
Cn1cncc1-c1nnc([C@H]2CCN(CC3CC3)C2)o1	-3.46% [at 44.1 µM]		
Cc1cccc(C(=O)N2CCC(Oc3ccc(-c4noc(C(C)C)n4)cc3)C2)c1 (stereo unspecified)	27.3% [at 5.79 µM]		
O=C(NC1CCCC1)N1CCC(c2noc(-c3ccccc3)n2)C1 (stereo unspecified)	13.8% [at 5.79 µM]		
CCn1cc(-c2ccc(C)cc2)cc1C(=O)NCc1cccnc1	-8.65%		
Cc1oc2ccn(Cc3cccc(F)c3)c(=O)c2c1C(=O)NCc1cccnc1	-4.3%		
COc1ccccc1C(=O)N1CCC(n2cnnc2C2CC2)CC1	8.5%		
COc1ccc(CN2C(=O)CO[C@H]3CN(Cc4cccnc4)C[C@H]32)cc1	-27.4% [at 44.1 µM]		
O=C(Cc1ccccc1)N1[C@H]2CC[C@@H]1c1cnc(-c3ccc(F)cc3)nc1C2		inactive	
Cc1nc(CCNC(=O)C2CCCN(c3nc(-c4ccccc4)nc4c3CCC4)C2)n[nH]1 (stereo unspecified)		inactive	
CCN1C(=O)CCN(C(=O)N(C)C)CC12CCOCC2	30.6%		
Cn1nc(-c2ccc(F)cc2)cc1[C@H]1CN2CC[C@H]1C[C@@H]2CNCc1ccccn1			2.82 µM (active)
CC(=O)N1Cc2ccccc2CC2(CCN(Cc3ccc(O)cc3)CC2)C1		inactive	
COc1nccnc1NC1CCN(C(=O)CCc2c(C)noc2C)CC1	30.5% [at 5.79 µM]		
CCOC(=O)CCNC(=O)N1CC[C@H]2C(=O)NCCCCCCN(Cc3ccncc3)[C@@H]2C1	-18.7%		
CCOc1ccc(NC(=O)N2c3ccccc3CC2c2noc(C3CCOCC3)n2)cc1 (stereo unspecified)	-12.3%		
CC(NC(=O)c1coc(COc2ccc3c(c2)OCO3)n1)c1ccc2[nH]ccc2c1 (stereo unspecified)	-11.9%		
CCCCN(C)CCNC(=O)C1CCCN(S(=O)(=O)c2cccc3nsnc23)C1 (stereo unspecified)			5.01 µM (active)

Compound	activity, negative = inhibition	outcome	Potency
COc1ccc(-c2cc3nc4c(c(=O)n3[nH]2)CN(C(=O)c2ccc(C)nc2)CC4)cc1	-16.8% [at 5.79 µM]		
COc1cccc(NC(=O)CN2C(=O)c3ccccc3Sc3ncccc32)c1	-15.6%		
CS(=O)(=O)N1CCCN(C(=O)CN2CCCCCC2)CCNC(=O)CC1c1ccccc1 (stereo unspecified)	-8.48%		
COCc1nncn1C1CCN(C(=O)c2ccccc2F)CC1	-7.03%		
CNC(=O)[C@@H]1CN(C(=O)c2ccco2)C[C@H]1COC	7.02%		
CCOc1ccc(C(=O)N2CCC3(CC2)c2nccn2-c2ccccc2CN3C)cc1		inactive [at 5.79 µM]	
O=C1CC2CCN(Cc3cccnc3)CC2CCN1 (stereo unspecified)	9.65% [at 44.1 µM]		
Cc1ccccc1CNC(=O)C1CCCN(Cc2cccnc2)CCC(=O)NCC1 (stereo unspecified)	-19.7%		
CCCN(CC1CCOC1)S(=O)(=O)c1ccc2c(c1)CCCC2 (stereo unspecified)	7.48% [at 5.79 µM]		
CN(Cc1ccccc1)C[C@H]1CN2CC[C@H]1C[C@@H]2CNC(=O)Nc1ccsc1			10 µM (active)
O=C(Nc1ccccc1)N1CCc2nc(-c3ccccc3)nc(-c3ccc(Cl)cc3)c2C1			10 µM (active)
O=C1CC(c2ccccc2)N(Cc2ccncc2)CCCN(Cc2cccnc2)CCN1 (stereo unspecified)			4.47 µM (active)
N#Cc1ccc(CC(=O)N2CC(CNc3cccnc3)C3(C2)CN(c2ccccc2)C3)cc1 (stereo unspecified)	-11.1% [at 44.1 µM]		
C[C@@H](NC(=O)C[C@@H]1[C@H](O)CC[C@@H]2[C@](C)(CO)[C@H](O)CC[C@]21C)c1ccccc1	17.5% [at 44.1 µM]		
O=C(Cc1ccsc1)N1CCC(c2n[nH]c(=O)n2Cc2ccc(F)cc2)CC1		inactive	
COc1ccc(C(=O)N2CCC(Oc3ncccc3C(=O)N(C)C)C2)c(OC)c1 (stereo unspecified)	0.886%		
N#Cc1ccc(C(=O)Nc2ccc3n(c2=O)C[C@H]2C[C@@H]3CN(C(=O)NC3CCCCC3)C2)cc1	-19.6%		
CCNC(=O)N1C[C@@H]2OCC(=O)N(CCOC)[C@@H]2C1	1.69% [at 44.1 µM]		
CCOc1ccccc1C(=O)Nc1ccc2c(c1)N(C)C(=O)c1ccccc1S2	-8.57%		
